The full ranking holds about 5,000 sequences; the median of “log2 normalized fluorescence” is about 0.089, and the highest 2% start at about 0.81. Many of the other results were omitted from the sample, so the highest values are more common in it than they were.

Sequence of MYC (p64);MAX (p21), in MYC:MAX (P01106 16-454, chain 1 of 2): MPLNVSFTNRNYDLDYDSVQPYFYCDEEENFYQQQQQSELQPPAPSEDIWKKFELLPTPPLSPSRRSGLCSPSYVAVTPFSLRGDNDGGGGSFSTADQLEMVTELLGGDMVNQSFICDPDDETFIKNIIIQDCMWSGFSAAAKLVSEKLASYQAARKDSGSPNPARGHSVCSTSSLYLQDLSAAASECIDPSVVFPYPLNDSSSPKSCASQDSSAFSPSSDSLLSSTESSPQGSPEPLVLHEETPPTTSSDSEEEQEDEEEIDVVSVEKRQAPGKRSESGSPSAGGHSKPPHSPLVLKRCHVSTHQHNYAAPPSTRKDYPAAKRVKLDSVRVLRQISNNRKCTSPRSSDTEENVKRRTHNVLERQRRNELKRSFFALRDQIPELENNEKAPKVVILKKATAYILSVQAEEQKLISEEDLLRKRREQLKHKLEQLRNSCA
Sequence of MYC (p64);MAX (p21), in MYC:MAX (P61244 other isoform, or with tags, fused parts or gaps |, chain 2 of 2): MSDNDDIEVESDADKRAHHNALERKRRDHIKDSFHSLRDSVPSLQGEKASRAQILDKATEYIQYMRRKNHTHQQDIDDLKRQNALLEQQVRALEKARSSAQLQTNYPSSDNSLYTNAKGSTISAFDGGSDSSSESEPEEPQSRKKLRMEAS

The assay concerns the target MYC (p64);MAX (p21), in MYC:MAX (human;human, UniProt P01106-1;P61244-2 1-439;1-151, |). Nature of the assay: protein-binding microarray (anti-MAX antibody); PBM: 15 mM Tris-HCl pH 7.5, 100 mM KCl, 0.075% NP40, 7.5 mM beta-mercaptoethanol, 375 ng/ul BSA, 8 ng/ul poly(dA-dT):(dA-dT), 550 ng complex, 60 min, room tempe; high values mean tight binding. The following applies: protein: recombinant;recombinant; tags: 6xHis;6xHis; copies: 1;1; label: 3' end of printed strand (linker) attached to glass slide; dsDNA, one strand shown. In short, it runs like this: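 Binding is reported as log2 normalized fluorescence. Recombinant His-tagged human MYC:MAX or MAX:MAX dimers expressed in E. coli (550 ng) were incubated with a custom Agilent glass array for 60 min at room temperature in Tris-KCl buffer, pH 7.5, containing NP40, BSA and poly(dA-dT) competitor. The array carried ~5000 unique 12-nt sequences, each spotted in triplicate and made double-stranded by primer extension, and bound protein was detected with anti-MAX and secondary antibodies and scanned at 543 nm.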
Consider “CCGGCAGAAACGTGTTATTAATAGCTAAGATTACTATATCGACG”, for which the binding signal is 0.573 log2 normalized fluorescence. For the sequence “CCGGCTGACACGTGATGTTAATAGCTAAGATTACTATATCGACG”, the binding signal was 0.851 log2 normalized fluorescence.

Turning to “CCGGCTGATCCGCTGTATTAATAGCTAAGATTACTATATCGACG”, the binding signal is -0.0182 log2 normalized fluorescence. With “CCGGCTCATACGTGGTATTAATAGCTAAGATTACTATATCGACG” the figure was 0.558 log2 normalized fluorescence; with “CCGGCTTGCACGTGGTTTTAATAGCTAAGATTACTATATCGACG”, 0.716 log2 normalized fluorescence; with “CCGGCTGATGAGACGTATTAATAGCTAAGATTACTATATCGACG”, -0.0198 log2 normalized fluorescence. The result for “CCGGCTGACTGGTCGTATTAATAGCTAAGATTACTATATCGACG” reads 0.229 log2 normalized fluorescence; that for “CCGGCCGACACGGCGTATTAATAGCTAAGATTACTATATCGACG”, 0.161 log2 normalized fluorescence.

In the case of “CCGGCTGACCATTGGTATTAATAGCTAAGATTACTATATCGACG”, the binding signal was 0.0788 log2 normalized fluorescence. The result for “CCGGCTGACACGCGGTATTAATAGCTAAGATTACTATATCGACG” reads 0.487 log2 normalized fluorescence; that for “CCGGCTTGCACGTGGTATTAATAGCTAAGATTACTATATCGACG”, 1.01 log2 normalized fluorescence. With “CCGGCCGACACGTTGTATTAATAGCTAAGATTACTATATCGACG” the figure was 0.656 log2 normalized fluorescence.

Regarding “CCGGCTGACACGTCTTATTAATAGCTAAGATTACTATATCGACG”, the binding signal is 0.308 log2 normalized fluorescence. The result for “CCGGCTGGCACGCGGTCTTAATAGCTAAGATTACTATATCGACG” reads 0.784 log2 normalized fluorescence.

In the case of “CCGGCTGACACGTGCCCTTAATAGCTAAGATTACTATATCGACG”, the binding signal was 0.7 log2 normalized fluorescence. The result for “CCGGCTGAGTTCCCGTATTAATAGCTAAGATTACTATATCGACG” reads 0.0824 log2 normalized fluorescence; that for “CCGGCTGAAATAGTGTATTAATAGCTAAGATTACTATATCGACG”, 0.0457 log2 normalized fluorescence.

With “CCGGCTGAGCACACGTATTAATAGCTAAGATTACTATATCGACG”, the binding signal was 0.338 log2 normalized fluorescence.

For the sequence “CCGGCTCAGACGTGGTATTAATAGCTAAGATTACTATATCGACG”, the binding signal was 0.391 log2 normalized fluorescence. For “CCGGCTGAACGTGTGTATTAATAGCTAAGATTACTATATCGACG”, the binding signal is 0.493 log2 normalized fluorescence. The result for “CCGGCGGACACGTGGTATTAATAGCTAAGATTACTATATCGACG” reads 0.99 log2 normalized fluorescence; that for “CCGGCCGACACGTGGAATTAATAGCTAAGATTACTATATCGACG”, 0.832 log2 normalized fluorescence.

As for “CCGGCGGGCACGTGGGATTAATAGCTAAGATTACTATATCGACG”, the binding signal was 0.986 log2 normalized fluorescence. With “CCGGCTGAGTGAGTGTATTAATAGCTAAGATTACTATATCGACG” the figure was 0.08 log2 normalized fluorescence. Consider “CCGGCGGACAGGTGGGATTAATAGCTAAGATTACTATATCGACG”, for which the binding signal was 0.375 log2 normalized fluorescence. Consider “CCGGCTATTACGTGGTATTAATAGCTAAGATTACTATATCGACG”, for which the binding signal is 0.323 log2 normalized fluorescence. With “CCGGCTCACACGTCGTATTAATAGCTAAGATTACTATATCGACG” the figure was 0.506 log2 normalized fluorescence; with “CCGGCTGACACGTGCTTTTAATAGCTAAGATTACTATATCGACG”, 0.771 log2 normalized fluorescence. With “CCGGCTGCCACGTAGTGTTAATAGCTAAGATTACTATATCGACG” the figure was 0.23 log2 normalized fluorescence. Regarding “CCGGCTGATACGTGGTATTAATAGCTAAGATTACTATATCGACG”, the binding signal was 0.341 log2 normalized fluorescence. With “CCGGCCGGCACGTGGTATTAATAGCTAAGATTACTATATCGACG” the figure was 0.723 log2 normalized fluorescence; with “CCGGCTGAAGATGTGTATTAATAGCTAAGATTACTATATCGACG”, 0.0913 log2 normalized fluorescence. With “CCGGCGGGCACGTGGTCTTAATAGCTAAGATTACTATATCGACG” the figure was 0.929 log2 normalized fluorescence; with “CCGGCCCACACGTGGTATTAATAGCTAAGATTACTATATCGACG”, 0.945 log2 normalized fluorescence; with “CCGGCTCACACGAGGTTTTAATAGCTAAGATTACTATATCGACG”, 0.866 log2 normalized fluorescence.

For the sequence “CCGGCTACTACGTGGTATTAATAGCTAAGATTACTATATCGACG”, the binding signal was 0.34 log2 normalized fluorescence. As for “CCGGCGGACACGTGTGATTAATAGCTAAGATTACTATATCGACG”, the binding signal was 0.779 log2 normalized fluorescence. For “CCGGCTGACGTTTTGTATTAATAGCTAAGATTACTATATCGACG”, the binding signal was -0.0354 log2 normalized fluorescence. The result for “CCGGCTGACACATGGTTTTAATAGCTAAGATTACTATATCGACG” reads 0.817 log2 normalized fluorescence. Take “CCGGCGGACGCGTGGTATTAATAGCTAAGATTACTATATCGACG”: the binding signal was 0.64 log2 normalized fluorescence. As to “CCGGCAGACACGTGTTATTAATAGCTAAGATTACTATATCGACG”, the binding signal is 0.993 log2 normalized fluorescence.

In the case of “CCGGCAGTCACGTGGTATTAATAGCTAAGATTACTATATCGACG”, the binding signal was 0.893 log2 normalized fluorescence.

In the case of “CCGGCCTGCACGTGGTATTAATAGCTAAGATTACTATATCGACG”, the binding signal is 0.875 log2 normalized fluorescence. With “CCGGCTGAAGAGGGGTATTAATAGCTAAGATTACTATATCGACG”, the binding signal was 0.288 log2 normalized fluorescence.

In the case of “CCGGCTGACGTACGGTATTAATAGCTAAGATTACTATATCGACG”, the binding signal was 0.112 log2 normalized fluorescence. As to “CCGGCCGACACGTTGTTTTAATAGCTAAGATTACTATATCGACG”, the binding signal is 0.661 log2 normalized fluorescence. With “CCGGCTGGAACGTGGTATTAATAGCTAAGATTACTATATCGACG” the figure was 0.66 log2 normalized fluorescence; with “CCGGCTGACACGTGTGCTTAATAGCTAAGATTACTATATCGACG”, 0.818 log2 normalized fluorescence; with “CCGGCTGATATAATGTATTAATAGCTAAGATTACTATATCGACG”, 0.0653 log2 normalized fluorescence.

For the sequence “CCGGCTGACACGTGTTATTAATAGCTAAGATTACTATATCGACG”, the binding signal was 0.722 log2 normalized fluorescence. As to “CCGGCCCCCACGTGGTATTAATAGCTAAGATTACTATATCGACG”, the binding signal was 0.854 log2 normalized fluorescence.

As to “CCGGCTGATGGGTTGTATTAATAGCTAAGATTACTATATCGACG”, the binding signal was 0.152 log2 normalized fluorescence. With “CCGGCTGATGAGGTGTATTAATAGCTAAGATTACTATATCGACG” the figure was -0.000883 log2 normalized fluorescence; with “CCGGCTGAAGGGCAGTATTAATAGCTAAGATTACTATATCGACG”, -0.0227 log2 normalized fluorescence; with “CCGGCTGGCACGTGGGATTAATAGCTAAGATTACTATATCGACG”, 0.708 log2 normalized fluorescence. With “CCGGCTGAGACCTGCTATTAATAGCTAAGATTACTATATCGACG” the figure was -0.0388 log2 normalized fluorescence. As to “CCGGCTTTCACATGGTATTAATAGCTAAGATTACTATATCGACG”, the binding signal is 0.504 log2 normalized fluorescence. For the sequence “CCGGCTGCCACGTGGAATTAATAGCTAAGATTACTATATCGACG”, the binding signal was 0.873 log2 normalized fluorescence. “CCGGCTGACACGTGTGATTAATAGCTAAGATTACTATATCGACG”: the binding signal was 0.872 log2 normalized fluorescence. As for “CCGGCTGCCATGTGGGATTAATAGCTAAGATTACTATATCGACG”, the binding signal was 0.899 log2 normalized fluorescence. With “CCGGCTGACACGTGGGTTTAATAGCTAAGATTACTATATCGACG” the figure was 0.725 log2 normalized fluorescence; with “CCGGCTCACACGCGGTTTTAATAGCTAAGATTACTATATCGACG”, 0.822 log2 normalized fluorescence. Regarding “CCGGCTGACACGTGACATTAATAGCTAAGATTACTATATCGACG”, the binding signal was 0.756 log2 normalized fluorescence. For the sequence “CCGGCGCGCACGTGGTATTAATAGCTAAGATTACTATATCGACG”, the binding signal is 0.813 log2 normalized fluorescence. On to “CCGGCTGATACGTGGTCTTAATAGCTAAGATTACTATATCGACG”, for which the binding signal is 0.408 log2 normalized fluorescence. As to “CCGGCAGACATGTGGTGTTAATAGCTAAGATTACTATATCGACG”, the binding signal was 0.734 log2 normalized fluorescence. The result for “CCGGCTGACCCGTGGTCTTAATAGCTAAGATTACTATATCGACG” reads 0.399 log2 normalized fluorescence.

Turning to “CCGGCTGAACATACGTATTAATAGCTAAGATTACTATATCGACG”, the binding signal is 0.202 log2 normalized fluorescence.
